Results reported in PubChem BioAssay (NCI).
The panel holds about 79,000 compounds, 15% with a hit somewhere; the sample as a whole holds those more often. Activity calls are given as the source filed them. No stated cut-off is given here; in the data, active means growth inhibition above about 70%; inactive means the rest.

How the values were obtained:
[1] = NCI Yeast Anticancer Drug Screen. Data for the rad50 strain (AID 155);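 further: 0% = growth of vehicle-only cultures of the same strain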; details: S. cerevisiae rad50 strain growth inhibition; at 50.0 µM; stronger effect = higher value
Summary of the method: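 DNA repair mutant yeast, compound exposure, growth read-out; inhibition is taken relative to vehicle.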

[2] = NCI Yeast Anticancer Drug Screen. Data for the mec2-1 strain (AID 157); details: S. cerevisiae mec2-1 strain, at 50.0 µM, stronger effect = higher value
Summary of the method: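 Test agents were screened against the mec2-1 yeast strain, with defined DNA repair or cell cycle alteration. Growth was scored as inhibition against vehicle-only controls.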

[3] = NCI Yeast Anticancer Drug Screen. Data for the sgs1 mgt1 strain (AID 161);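 further: 0% = growth of cultures given vehicle only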; details: S. cerevisiae sgs1 mgt1 strain, at 50.0 µM, stronger effect = higher value
Summary of the method: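 Test agents were incubated with a DNA-repair-mutant yeast strain. Growth was then read and compared against vehicle-treated controls.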

[4] = NCI Yeast Anticancer Drug Screen. Data for the cln2 rad14 strain (AID 165);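 further: 0% = growth equal to vehicle treated cultures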; details: S. cerevisiae cln2 rad14 strain, at 50.0 µM, stronger effect = higher value
Summary of the method: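 Growth of compound-exposed yeast (cln2 rad14 genotype) measured and expressed as inhibition relative to vehicle.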

[5] = NCI Yeast Anticancer Drug Screen. Data for the bub3 strain (AID 167); details: S. cerevisiae bub3 mutant strain, at 50.0 µM, stronger effect = higher value
Summary of the method: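 In this screen, a yeast mutant lacking normal mitotic checkpoint function is challenged with compound. Relative growth versus vehicle gives the inhibition value.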

[6] = NCI Yeast Anticancer Drug Screen. Data for the mlh1 rad18 strain (AID 175); details: S. cerevisiae mlh1 rad18 strain growth inhibition; at 50.0 µM; stronger effect = higher value
Summary of the method: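 In this whole-cell yeast screen, a strain with altered DNA damage repair is challenged with compound, and its growth is measured against matched vehicle-treated controls.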

Measured: growth inhibition

NC(=O)Nc1ccc(Cl)cc1[N+](=O)[O-]
inactive: [1] -4.35% | [2] -8.5% | [3] 17.6% | [4] -46.5% | [5] -6.45% | [6] -7.1%

CC1(C(=O)O)CCCC2(C)C3=CC(=O)CCC3=CCC12 (configuration not stated)
inactive: [1] -3.7% | [2] 18.1% | [3] 8.7% | [4] 2.95% | [5] 24.7% | [6] 4.5%

O=C(/C=C/c1ccc(Cl)cc1)c1ccncc1
inactive: [1] 33.5% | [2] 0% | [3] 11.6% | [4] 18% | [5] 16.1% | [6] 33.9%

CC(=O)Nc1ccc2c(c1)C(=O)c1ccc(S(C)(=O)=O)cc1-2
inactive: [1] 14.8% | [2] -1.15% | [3] -0.95% | [4] 3.5% | [5] -0.85% | [6] -3.35%

c1ccc(-c2nc(-c3ccccc3)c(-c3ccccc3)[nH]2)cc1
inactive: [1] -0.85% | [2] 28.1% | [3] 12.2% | [4] 11.2% | [5] 5.05% | [6] -36.2%

COc1ccc(CN2CCCN(Cc3ccc(OC)cc3OC)C2c2ccccc2)c(OC)c1
inactive: [1] 19.6% | [2] 6.9% | [3] 8.05% | [4] 17.9% | [5] -4.6% | [6] 14.8%

CC1(O)c2ccccc2-c2c1n([O-])c1ccccc1[n+]2=O (configuration not stated)
inactive: [1] 7.9% | [2] -6.2% | [3] 12.2% | [4] -43.9% | [5] -1.8% | [6] 3.9%

Cn1c(=O)c2c(nc(Br)n2CC(=O)c2ccc([N+](=O)[O-])cc2)n(C)c1=O
inactive: [1] 24.8% | [2] 16.1% | [3] 22.1% | [4] 18.9% | [5] 0.55% | [6] 27.4%

O=C(N/N=C/c1c(O)ccc2ccccc12)c1ccccc1
inactive: [1] 29% | [2] 11.3% | [3] 42.1% | [4] 5% | [5] 16.1% | [6] 26.4%

OCCc1cc2ccccc2c2ccccc12
inactive: [1] -3.55% | [2] 6.75% | [3] -4.8% | [4] -11.9% | [5] -15.9% | [6] -12.9%

Cc1ccc2c(c1)C(c1ccccc1)(c1ccccc1)OC2
inactive: [1] 8.65% | [2] 41.4% | [3] 9.45% | [4] -10.8% | [5] 10.4% | [6] 13.6%

c1ccc(Cn2cccc2N=Nc2ccccc2)cc1
inactive: [1] 26.4% | [2] 2.8% | [3] 6.55% | [4] 6.8% | [5] -4% | [6] 14.3%

N/C(=N\O)C(=O)c1ccccc1
inactive: [1] 9.8% | [2] -12.8% | [3] -5.8% | [4] -5.3% | [5] 2.35% | [6] 3.95%

COc1cc(C2c3cc4c(cc3OC(C)(N3CCCC3)C2C)OCO4)cc(OC)c1OC (configuration not stated)
inactive: [1] -25.4% | [2] 6.95% | [3] -9.8% | [4] 14.2% | [5] -2.55% | [6] 0.25%

CC(C)CC/C(=N\NC(N)=O)C1CCOCC1
inactive: [1] -3.1% | [2] 14.2% | [3] 9.25% | [4] -7.2% | [5] -0.05% | [6] -3.85%

CC(=O)NS(=O)(=O)c1ccc(NC(=O)CCC(=O)O)cc1
inactive: [1] -8.95% | [2] -20.4% | [3] 2.4% | [4] 7.2% | [5] 9.1% | [6] 4%

CSc1cccc(NC(=O)/C=C/C(=O)O)c1
inactive: [1] -3.05% | [2] 5.1% | [3] 16.3% | [4] -58.5% | [5] 6.65% | [6] -0.9%

CC(C)C(=NNC(N)=O)C(C)C
inactive: [1] 2.1% | [2] 2.2% | [3] -1.35% | [4] -3.7% | [5] -6.95% | [6] -8.4%

CCC1CN2CCc3cc(OC)c(OC)cc3C2CC1O (configuration not stated)
inactive: [1] 1.3% | [2] 40.4% | [3] 20% | [4] -3.1% | [5] 44.4% | [6] 27.9%

C#CCC1CCCC/C1=N\Nc1ccc([N+](=O)[O-])cc1[N+](=O)[O-] (configuration not stated)
inactive: [1] 2.25% | [2] 3.2% | [3] -4.4% | [4] -1.75% | [5] 4.4% | [6] 4.1%

O=C(c1ccccc1)C1C(c2ccccc2)C=CC(c2ccccc2)C1C(=O)c1ccccc1 (configuration not stated)
inactive: [1] -18.4% | [2] -11.3% | [3] -9% | [4] -4.55% | [5] 3.2% | [6] -22.6%

CC(=O)OC(C)(C#N)C(C)(C#N)OC(C)=O (configuration not stated)
inactive: [1] -13.3% | [2] -6.4% | [3] -1.1% | [4] -37.1% | [5] -8.75% | [6] -20.3%

N#CC(CNC1CCCCC1)c1ccccc1 (configuration not stated)
inactive: [1] -9.35% | [2] -4.35% | [3] 4.3% | [4] -32.7% | [5] 15.1% | [6] 10.7%

COC(=O)C1C(=O)C=C(C)C(C(=O)OC)C1c1ccccc1 (configuration not stated)
inactive: [1] 7.7% | [2] -4.2% | [3] 6.15% | [4] -5.85% | [5] 12.5% | [6] 0.25%

Cc1ccc(S(=O)(=O)N2CCCSCCSCCCN(S(=O)(=O)c3ccc(C)cc3)CC2)cc1
inactive: [1] 8.85% | [2] -10.8% | [3] 4% | [4] -45% | [5] -10.1% | [6] 2.05%

O=C(Cc1ccccn1)c1cccnc1
inactive: [1] -1.15% | [2] -9.7% | [3] -4.75% | [4] -27.2% | [5] -17% | [6] -4.25%

O=C(O)c1cc([N+](=O)[O-])cc(P(=O)(O)O)c1
inactive: [1] 2.55% | [2] -6.45% | [3] -2% | [4] -20.2% | [5] -3.55% | [6] 12.9%

O=c1[nH]cnc2c1ncn2C1CCC(CO)O1 (configuration not stated)
inactive: [1] -11% | [2] 14.6% | [3] 11.3% | [4] -0.1% | [5] 1.85% | [6] -8.85%

CCCCNCC1C(O)CCC2CN3CCc4c([nH]c5ccccc45)C3CC21 (configuration not stated)
inactive: [1] 15.9% | [2] 5.85% | [3] 11.3% | [4] 9.9% | [5] 6.05% | [6] 16.9%

Cc1ccc(C)c(NC(=O)Oc2ccc(Br)cc2Br)c1
inactive: [1] 11.4% | [2] 5.9% | [3] 3.4% | [4] -28.1% | [5] -1% | [6] 18.1%

Cc1cc(OCCBr)ccc1[N+](=O)[O-]
inactive: [1] -4.5% | [2] 9.45% | [3] -17.6% | [4] -15.1% | [5] 22.7% | [6] 0.45%

CC(=O)OC[C@@H](COC(=O)/C=C/c1ccc(O)cc1)OC1OC(CO)C(O)C(O)C1O (some centres not stated)
inactive: [1] -1.45% | [2] -37.2% | [3] -21.8% | [4] 1.7% | [5] -17.1% | [6] -1.8%

C1CCC2(CC1)SCCS2
inactive: [1] 2% | [2] -18.4% | [3] -1.9% | [4] -48.9% | [5] -9.4% | [6] -10.4%

CS(=O)(=O)OCCn1cnc2nc(NC(=O)c3ccccc3)[nH]c(=O)c21
inactive: [1] -13.1% | [2] -20.6% | [3] -12.7% | [4] 0.55% | [5] -19.2% | [6] -24.6%

CN1CCCN(C)CCCN(C)CCCN(C)CCC1
inactive: [1] -19.8% | [2] -2.45% | [3] 7.6% | [4] -4.65% | [5] -24.6% | [6] 11.8%

CCN(CC)CCn1[nH]c2c3ccc(=O)cc3sc3c(NCCN)ccc1c32
inactive: [1] 13.3% | [2] -3.35% | [3] -12.7% | [4] -5.55% | [5] 2.5% | [6] -2.4%

Cc1ccn2c(=O)c(CCBr)c(C)nc2c1
inactive: [1] 12.8% | [2] -4.65% | [3] 5.25% | [4] 13.8% | [5] 6.05% | [6] 2.25%

Cc1ccc(S(=O)(=O)Nc2ccc(O)cc2)cc1
inactive: [1] -11.2% | [2] -15.2% | [3] -15.2% | [4] -27% | [5] -7.6% | [6] -5.4%

CC(C)CCC(=O)O
inactive: [1] -8.45% | [2] -9.1% | [3] -4.4% | [4] -9.6% | [5] 3.8% | [6] -10.4%

CC(=O)Oc1ccc2c(c1)Cc1cc([N+](=O)[O-])ccc1-2
inactive: [1] 8.45% | [2] 14.2% | [3] 14.9% | [4] -9.5% | [5] 32.7% | [6] 20.6%

CCOc1ccc(C2Oc3c(cccc3OC)C=C2[N+](=O)[O-])cc1OCC (configuration not stated)
inactive: [1] 38.8% | [2] 38.9% | [3] 32.5% | [4] 11.4% | [5] 42.2% | [6] 5.7%

CN(N=Nc1ccc(C#N)cc1)C(C)(C)C
inactive: [1] 3.3% | [2] -5.3% | [3] 6.5% | [4] -5.85% | [5] -2.35% | [6] 5.55%
